# Compound activity as filed in PubChem BioAssay.
# Pf growth 48h = Primary qHTS for delayed death inhibitors of the malarial parasite plastid, 48 hour incubation; P. falciparum luciferase growth in erythrocytes, 48 h; Potency, µM (highest dose often 28.7 µM), hits mostly inhibitors; hit rate 5.9% among 310,000; AID 504832, 2011
#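 Here the parasites carry a stable luciferase gene and grow inside erythrocytes in Albumax-based RPMI medium with compound for one erythrocytic cycle. Activity is scored as loss of luminescent signal.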
# SARS PLP yeast = qHTS of Yeast-based Assay for SARS-CoV PLP. S. cerevisiae expressing SARS-CoV PLpro, growth rescue. Potency, µM (titrated, usually from 32.9 µM), actives largely listed as activators. hit rate 0.19% among 330,000; calls by dose curve; further: nearly all actives have a fitted effect of over 55% in size
# Pf growth 96h = Primary qHTS for delayed death inhibitors of the malarial parasite plastid, 96 hour incubation | P. falciparum luciferase reporter growth, 96 h | Potency, µM (series often up to 28.7 µM), usual class: inhibitors | hit rate 6.9% among 320,000
#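 Cell-based qHTS: luciferase-tagged P. falciparum in erythrocytes (2% hematocrit, 0.05% parasitemia final) incubated with compounds for 96 hours, 37 C, 5% CO2; luciferase detection reagent then added and luminescence measured.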
# HCV inhibitor = qHTS Assay for Inhibitors of Hepatitis C Virus (HCV); Huh7.5.1 HCVcc-Cre infection, luciferase reporter, 44 h; Potency, µM (highest dose often 41.8 µM), hits mostly inhibitors; hit rate 3.4% among 340,000
#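 Cells seeded at 1,000/well and cultured 4 h, then compounds added followed by HCVcc-Cre virus (~0.5 moi). After 44 h further culture, luciferase substrate was added, plates held 15 min at room temperature, and luminescence read for 15 sec.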
# HCMV inh = qHTS Assay for inhibitors of the human cytomegalovirus (HCMV) | HFF cells, HCMV-luciferase reporter, 72 h; stronger effect = lower value | hit rate 4.5% among 410,000 | activity change, negative = inhibition, % at 57.5 µM | AID 1259415, 2018; in the data active means activity change below about -60%; inconclusive means no clear call, values can overlap the other calls; inactive means above about -39%
#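 Two compound doses tested in HFFs infected with HCMV-luciferase, MOI 1 PFU/cell, 72 h at 37C. Lysate luminescence read with OneGlo; data normalized against buffer-only and 10uM Salinomycin inhibitor controls.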
# Sm TGR inh = qHTS Assay for the Inhibitors of Schistosoma Mansoni Peroxiredoxins. Schistosoma mansoni thioredoxin glutathione reductase (TGR), Q962Y6. purified TGR, DTNB reduction, TNB absorbance 405 nm. Potency, µM (top dose mostly 114 µM), most hits filed as inhibitors. hit rate 3% among 360,000. AID 485364, 2010; further: nearly all actives have a fitted effect of over 60% in size
#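 Kinetic colorimetric format: TGR-catalysed, NADPH-driven DTNB reduction monitored via TNB absorbance. Enzyme dispensed at 20 nM; compound exposure 15 min at room temperature before reaction start.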
# A number is an active result; . = inactive; ? = inconclusive; / = no result shown; ! = a repeat was not active; [ ] = remark or other dose. In the library only some 15% were active in any assay of this set; here they are far more common. Unless noted, the call rests on the fitted dose curve; in most records, active means well fitted curve in the direction sought with a large enough effect; inconclusive means small, poorly fitted or top-dose-only effect, or another doubt; inactive means no such curve, though single readings can be large; an effect the other way counts as inactive or inconclusive.
SMILES,Pf growth 48h,SARS PLP yeast,Pf growth 96h,HCV inhibitor,HCMV inh,Sm TGR inh
CCOc1cc(/C=C/c2ccc3cccc([N+](=O)[O-])c3n2)cc(Cl)c1O,9.28µM,.,?,?,?,.
COc1ccc(C(=O)c2c3ccc(C(F)(F)F)cc3[n+]([O-])n2CCCN)cc1,11.7µM,.,?,.,.,.
c1ccc(-c2cc(-c3nnc4n3N=C(c3ccc5ccccc5c3)CS4)[nH]n2)cc1,12µM,.,?,.,-96,.
CCOc1ccccc1C(=O)NC(C(=O)N(C)c1c(N)n(Cc2ccccc2)c(=O)[nH]c1=O)C(C)C (centres undefined),/,/,/,?,.,/
COc1ccc(S(=O)(=O)N2CCSC2C)cc1C (centres undefined),.,.,.,.,.,.
COc1ccc(C(=O)c2sc(Nc3ccccc3)nc2N)cc1,?,.,?,.,-61!,.
S=C(Nc1ccccn1)c1ccccn1,?,.,6.6µM!,.,-82,.
O=c1[nH]c(C2CCN(S(=O)(=O)c3ccccc3F)CC2)nc2c1nnn2Cc1ccc2c(c1)OCCO2,.,.,?,.,.,.
O=C(O)C1=C[C@@H](c2ccc3c(c2)OCO3)C[C@@H](OCCCCO)O1,.,.,.,.,.,45µM
COc1ccc(-c2csc3ncnc(N4CCN(C(=O)c5ccco5)CC4)c23)cc1,?,.,?,?,.,.
CCN1CCN(c2ccc(N3CCN(S(=O)(=O)c4cc([N+](=O)[O-])ccc4C)CC3)nn2)CC1,10µM,.,?,.,.,.
Cc1ccc(-n2nc3c(c2NC(=O)C(C)C)CS(=O)(=O)C3)c(C)c1,0.015µM,.,?,.,.,.
CN(C(=O)c1ccc(Oc2ccc([N+](=O)[O-])cc2)cc1)C1CCCCC1,.,.,.,12.6µM,.,.
CCOc1ccc(C(=O)Nc2c(C(=O)Nc3ccccc3OC)oc3ccccc23)cc1OCC,/,/,/,/,.,.
CCCC(=O)N1CCN(c2ccc(NC(=O)c3ccc(Br)o3)cc2)CC1,.,.,/,.,.,.
Cc1cc(C)nc(NN=CC2=C(N3CCOCC3)/C(=C/c3ccc(Cl)cc3)CC2)n1,/,/,/,?,.,/
Cc1ccc(C(=O)N2c3nc(-c4ccco4)nn3C3(CCCCC3)[C@@H]3CCCC[C@@H]32)cc1,/,/,/,/,.,11µM
CCOC(=O)c1noc2ncnc(Nc3ccc(F)cc3F)c12,/,/,/,/,.,.
O=C(Nc1ccc(Cl)cc1)c1cc2c(cc1O)[nH]c1ccccc12,10µM,.,?,?,-81,.
O=C(C1CCN(Cc2cn[nH]c2-c2ccc(F)cc2F)CC1)N1CCOCC1,.,.,.,.,.,.
COc1ccc(C(C)=O)cc1CSc1nnc(-c2ccc(Cl)cc2)n1-c1ccccc1,?,.,9.3µM,7.9µM,?,.
CCCCn1c(N)c(N(CC(C)C)C(=O)CCNC(=O)c2ccc(Br)cc2)c(=O)[nH]c1=O,.,.,?,.,.,.
CC(C)N(Cc1cc2ccccc2[nH]c1=O)C(=O)c1cccnc1,.,.,.,.,.,.
CC1Oc2cc3oc4c(O)c(O)ccc4c(=O)c3c(O)c2C1(C)C (centres undefined),/,/,/,.,/,/
O=C(Cn1c2[n+](c3ccc(C(F)(F)F)cc31)CCCCC2)Nc1ccc(Br)cc1,10.4µM,.,10.4µM,.,/,.
SMILES,Pf growth 48h,SARS PLP yeast,Pf growth 96h,HCV inhibitor,HCMV inh,Sm TGR inh
COCCNC(=O)C(c1ccc(C)cc1)N(C(=O)CCC(=O)Nc1ccccn1)c1ccc(C)cc1 (centres undefined),.,.,.,.,?,.
CCN1CCN(C(c2ccc(Cl)cc2)c2c(O)cc(C)n(CCOC)c2=O)CC1 (centres undefined),/,/,/,/,.,4.5µM
Cc1ccccc1NC(=O)Cn1c(=O)n(Cc2ccco2)c(=O)c2cccnc21,/,/,/,/,.,.
Cn1c(C(=O)NCCc2c[nH]c3ccccc23)cc2sccc21,/,.,.,?,.,.
Cn1c(-c2ccccc2)cc2c3no[n+]([O-])c3ccc21,.,.,.,2.5µM,-102,.
Cc1ccc2[nH]c(=O)c(CN(CCN3CCOCC3)C(=O)Nc3ccc(F)cc3)cc2c1,.,.,/,.,.,.
CC(=O)c1cccc(NC(=O)c2nc(-c3ccccc3)oc2C)c1,.,.,.,16µM,.,.
COC(=O)C1=C(C)N(c2ccc(F)cc2)/C(=C/c2ccc(O)cc2)C1=O,.,.,?,.,.,?
Cc1cc(C)nc(Sc2nc(Nc3ccccc3)nc(Sc3nc(C)cc(C)n3)n2)n1,?,.,?,?,-72.4,.
Cc1ccc(-n2c(Cc3cccn3C)nnc2SCC(=O)NCc2ccco2)cc1,8.3µM,.,.,.,.,40µM
CCN(CC)S(=O)(=O)c1ccc(NC(=O)c2nn(C)c3c2CSc2ccccc2-3)cc1,/,/,/,/,.,.
COc1ccc(CCNC(=O)c2cccc(Nc3nc4ccccc4nc3-n3nc(C)cc3C)c2)cc1OC,/,/,/,/,.,.
COc1ccc(-c2cc(-c3ccco3)[nH]c(=O)c2C#N)cc1OC,.,.,.,.,.,4µM
CC(=O)N1CCC(N(Cc2ccc(C)o2)C(=O)Nc2ccc(C)cc2)CC1,/,/,/,/,.,.
COc1ccc(OCC(=O)N2CCc3c([nH]c4ccccc34)C2c2ccccn2)cc1 (centres undefined),.,.,?,.,-70,.
COCCNC(=O)/C(C#N)=C/c1c(N2CCN(c3cccc(Cl)c3)CC2)nc2c(C)cccn2c1=O,13µM,.,?,?,.,.
COc1ccc(CCNC(=O)c2ccc3c(c2)CCN3S(=O)(=O)c2ccc(Cl)cc2)cc1,/,/,/,/,.,.
Cc1ccc(C2C(C(=O)c3sc(C)nc3C)=C(O)C(=O)N2CCN(C)C)o1 (centres undefined),.,.,5.86µM,.,.,44.7µM
CCCCNC(=O)COC(=O)c1ccc(Cl)c(S(N)(=O)=O)c1,.,.,/,.,.,.
CCOc1ccc(S(=O)(=O)N2CCCCC2)cc1NS(=O)(=O)c1cccs1,?,.,?,.,.,.
O=[N+]([O-])c1ccc(N2CCCCC2)cc1NCCOc1ccccc1,.,.,13µM,.,.,.
Cc1onc(-c2ccccc2)c1C(=O)c1c[nH]c(C(=O)NCc2ccccn2)c1,.,.,?,10µM,?,.
COc1ccc(-c2nn(-c3ccccc3)cc2/C=N/O)cc1,?,.,.,.,.,.
